# Source: PubChem BioAssay AID1851 (National Center for Advancing Translational Sciences (NCATS), 2009)
# Hit rate of the full screen: of about 16,000 compounds, about 4,000 (25%) were called active. Another 26% or so got no clear call; they are omitted. These entries were drawn from the full list. A number with no mark means an inactive call. Calls follow the shape of the dose curve; as a rule, active = well fitted curve in the direction sought with a large enough effect; inconclusive = small, poorly fitted or top-dose-only effect, or effect the other way; inactive = no such curve, though single readings can be large or run the other way.
# Biological target: Cytochrome P450 2C9 (Homo sapiens) (UniProt P11712)
# Assay: Cytochrome panel assay with activity outcomes
# Settings: recombinant CYP, pro-luciferin dealkylation, luminescence, p450-cyp2c9; series mostly up to 57.1 µM; activity, negative = inhibition: at the top concentration
# % is scaled to controls: 0 for no effect and ±100 for the full control effect.
# Sequence of Cytochrome P450 2C9 (Homo sapiens) (P11712 whole entry, looked up): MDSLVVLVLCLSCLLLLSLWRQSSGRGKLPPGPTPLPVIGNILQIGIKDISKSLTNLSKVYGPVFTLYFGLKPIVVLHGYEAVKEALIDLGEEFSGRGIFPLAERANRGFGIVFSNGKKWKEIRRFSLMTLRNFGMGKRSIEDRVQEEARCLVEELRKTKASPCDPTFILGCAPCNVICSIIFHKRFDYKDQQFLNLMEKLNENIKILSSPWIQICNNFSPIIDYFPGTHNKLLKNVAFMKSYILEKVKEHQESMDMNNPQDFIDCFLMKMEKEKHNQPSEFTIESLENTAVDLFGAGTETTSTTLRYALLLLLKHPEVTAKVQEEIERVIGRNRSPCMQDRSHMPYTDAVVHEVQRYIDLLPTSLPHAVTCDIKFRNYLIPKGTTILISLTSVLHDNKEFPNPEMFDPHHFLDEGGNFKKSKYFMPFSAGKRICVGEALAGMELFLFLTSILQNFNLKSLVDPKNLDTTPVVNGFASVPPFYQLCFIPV
SMILES,AC50,"activity, negative = inhibition"
C(=C\c1nnc(-c2cccs2)o1)/c1ccccc1,14.1 µM (active),
C[C@@H](C(=O)Nc1ccc2ccccc2c1)[C@@H]1C[C@@]1(C)[C@@H](NS(=O)(=O)c1ccc(-c2ccccc2)cc1)c1ccccc1,,17.1%
Cc1ccc2c(c1)/C(=N/OC(=O)c1ccc(F)cc1)CCS2,,-4.99%
Cc1cccc(NC(=O)NNC(=O)c2cc(-c3ccccc3Cl)nc3ccccc23)c1,1.58 µM (active),
COc1ccc(C[C@@H]2C(=O)N[C@H](C)C(=O)N(C)[C@@H]3Cc4ccc(cc4)Oc4cc(ccc4O)C[C@H](C(=O)N[C@@H](C)C(=O)N[C@H](C)C(=O)N2C)N(C)C3=O)cc1,,3.77% [at 11.4 µM]
O=C(c1ccco1)N1CCC2(CCN(Cc3ccncc3)CC2)CC1,7.94 µM (active),
CC(=O)NCCNc1cc(-c2ccccc2C(F)(F)F)ncn1,,-3.9% [at 2.29 µM]
COc1ccc2nc(N3C(=O)CC(Cc4ccc(Cl)cc4)C3=O)sc2c1 (centres undefined),12.6 µM (active),
CC1=NCC[N@@+]1(CCc1ccccc1)Cc1ccccc1,,-1.38% [at 11.4 µM]
O=C1CSc2ccc(C(=O)NCCC3=CCCCC3)cc2N1,,-25.7%
COCC(=O)N1CCC2(CC1)CCN(C(=O)Nc1ccc(OC)cc1)CC2,inactive,
Cc1ccccc1C(=O)Oc1ccc(Br)cc1C(=S)N1CCCC1,11.2 µM (active),
Cc1ccccc1OCC(=O)OC1CCN(C)CC1,,-10.2%
COc1ccc(C(=O)N2CCC3(CCCN(Cc4ccncc4)C3)CC2)cc1,3.16 µM (active),
CCN1C(=O)c2cccc3c(NC(=O)c4cccc(N5C(=O)CCC5=O)c4)ccc1c23,,-16.7%
Cn1c(=O)c2[nH]c([C@@H]3CC(=O)C[C@H](c4nc5c([nH]4)c(=O)n(C)c(=O)n5C)N3)nc2n(C)c1=O,,2.38% [at 11.4 µM]
Cc1[nH]c2c(C)cccc2c1CCNC(=O)c1ccc2c(c1[N+](=O)[O-])C(=O)c1ccccc1C2=O,1.12 µM (active),
CC(C)OC(=O)C(C#N)c1nc2ccccc2nc1N1CCN(Cc2ccccc2)CC1 (centres undefined),2.82 µM (active),
COc1cccc(C(C#N)N2N=C(C)CC2(C)C)c1O (centres undefined),,-17.8%
CN(c1ccc(C(=O)NC2CC3CCC2C3)cc1)S(C)(=O)=O (centres undefined),,15.8%
O=S(=O)(Nc1ccc(Cc2ccncc2)cc1)c1cccs1,0.02 µM (active),
CN1CCN(c2ncnc3ccc(-c4cccc(C#N)c4)cc23)CC1,,10.4% [at 2.29 µM]
O=C(NCCCn1ccnc1)Nc1ccc(Cl)cc1,0.316 µM (active),
CC(=O)N1CCC2(CC1)CCN(c1cccc(-c3ccccc3)c1)CC2,,-15%
CCOC(=O)c1cc(-c2ccccc2)sc1NC(=O)c1ccc(OC)cc1,11.2 µM (active),

SMILES,AC50,"activity, negative = inhibition"
Cc1ccc(-c2csc3ncnc(NCCN4CCOCC4)c23)cc1,14.1 µM (active),
Cc1cccc(-n2nnc3cnn(C)c3c2=O)c1,,-26.3%
O=C(O)NCC1CCCCC1 (tested in a mixture with another compound),,-18.2% [at 11.4 µM]
C#C[C@@]1(OC(C)=O)CC[C@@H]2[C@@H]3CCC4=C[C@@H](OC(C)=O)CC[C@H]4[C@H]3CC[C@]21C,15.8 µM (active),
Clc1ccccc1OCCCCN1CCCC1,,-9.04%
COc1ccc(-n2c(-c3ccccc3)nc(=S)c3c2CCCC3)cc1,,-24.3%
CN1CCCC2(CCN(C(=O)c3cccn3C)CC2)C1,,9.11%
CO/N=C(\C(=O)N[C@@H]1C(=O)N2C(C(=O)O)=C(COC(N)=O)CS[C@@H]12)c1ccco1,,-0.22% [at 25.6 µM]
COc1cccc(-c2nccc(NCc3cccs3)n2)c1,,-26.6% [at 2.29 µM]
O=[N+]([O-])c1ccc(Nc2nc3ccccc3s2)cc1,1.26 µM (active),
CCOC(=O)C1=C(C)N=C2c3ccccc3C(=O)C2C1c1ccc(C)cc1 (centres undefined),0.891 µM (active),
C[C@H](N[C@@H](C)COc1ccccc1)[C@H](O)c1ccc(O)cc1,,-13.1% [at 25.6 µM]
O=C(NNS(=O)(=O)c1ccc(Cl)cc1)c1cnn(-c2ccccc2)c1-n1cccc1,1.78 µM (active),
CCN(CC)C(=O)CSc1nnc(C2CCCCC2)o1,,7.48%
CCCN1C[C@@H](CSC)C[C@H]2c3cccc4[nH]cc(c34)C[C@@H]21,,-6.92%
CN1CCN(c2ncc3nc(-c4cc(F)cc(F)c4)c(=O)n(C4CC4)c3n2)CC1,10 µM (active),
O=C(O)CCC(=O)Nc1ccc(C(=O)N2CCCCC2)cc1,,6.15%
COc1ccc(C(=O)N2CCC3(CC2)CN(Cc2ccc(C#N)cc2)C3)cc1,,9.43%
CC(=O)C=NCC(=O)O,,-1.6% [at 11.4 µM]
Cc1cc(O)c(-c2cc(O)c(C)cc2O)cc1O,1.26 µM (active),
O=C(Nc1ccccc1)N(Cc1ccccc1)CC(O)C(F)(F)F (centres undefined),12.6 µM (active),
COc1cccc(-c2nc(NCc3ccccc3)c3ccccc3n2)c1,1.26 µM (active),
CC12CS(=O)(=O)CC1SC(=S)N2c1ccccn1 (centres undefined),,-20.9%
NC[C@H](O)C1CCCCCCC1,,0.201%
